PMC4336329 (PLoS ONE, 2015)
In all, about 310,000 compounds went through this assay and about 14,000 (4.5%) showed an effect of 50% or more. The effect is printed as a negative number. The list comes from a sample in which strong results are over-represented; it also holds similar structures and randomly drawn compounds.

What follows are molecules tested against human ether-à-go-go-related gene (hERG) potassium channel (human, UniProt Q12809) (assay: primary screen, population patch clamp on CHO cells stably expressing hERG; higher = less effect of the substance).
human ether-à-go-go-related gene (hERG) potassium channel, sequence (Q12809 whole entry, looked up): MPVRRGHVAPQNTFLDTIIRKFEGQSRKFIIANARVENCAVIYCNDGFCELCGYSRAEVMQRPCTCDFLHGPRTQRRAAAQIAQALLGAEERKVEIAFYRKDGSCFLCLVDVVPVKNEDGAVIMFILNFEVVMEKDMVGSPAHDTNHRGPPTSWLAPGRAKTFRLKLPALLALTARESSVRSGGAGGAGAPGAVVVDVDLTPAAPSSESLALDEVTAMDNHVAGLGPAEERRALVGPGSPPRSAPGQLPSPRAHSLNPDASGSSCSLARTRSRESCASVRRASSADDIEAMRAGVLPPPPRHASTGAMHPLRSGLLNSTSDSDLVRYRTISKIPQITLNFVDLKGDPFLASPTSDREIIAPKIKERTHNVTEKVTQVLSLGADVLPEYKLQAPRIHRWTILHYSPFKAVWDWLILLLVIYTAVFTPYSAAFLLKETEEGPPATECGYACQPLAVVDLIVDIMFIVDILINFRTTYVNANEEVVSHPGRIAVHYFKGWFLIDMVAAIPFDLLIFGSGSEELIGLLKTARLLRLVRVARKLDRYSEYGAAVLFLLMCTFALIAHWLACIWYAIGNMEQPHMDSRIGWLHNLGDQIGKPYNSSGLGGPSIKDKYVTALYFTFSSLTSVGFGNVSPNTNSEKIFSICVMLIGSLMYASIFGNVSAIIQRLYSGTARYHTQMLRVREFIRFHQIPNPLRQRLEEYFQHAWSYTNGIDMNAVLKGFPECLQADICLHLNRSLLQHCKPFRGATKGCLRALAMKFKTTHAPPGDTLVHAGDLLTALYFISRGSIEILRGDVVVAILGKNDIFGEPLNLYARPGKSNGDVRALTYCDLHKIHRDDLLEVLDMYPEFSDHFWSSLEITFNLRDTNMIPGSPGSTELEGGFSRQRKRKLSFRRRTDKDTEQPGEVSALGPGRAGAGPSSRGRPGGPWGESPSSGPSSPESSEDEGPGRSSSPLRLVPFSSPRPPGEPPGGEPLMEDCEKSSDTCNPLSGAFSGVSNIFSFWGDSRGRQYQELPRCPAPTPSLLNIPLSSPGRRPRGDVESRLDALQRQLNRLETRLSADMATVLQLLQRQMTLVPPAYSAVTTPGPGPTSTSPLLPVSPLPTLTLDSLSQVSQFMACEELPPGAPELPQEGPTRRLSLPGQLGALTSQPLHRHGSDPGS
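Note: peak tail current of the secondary pulse compared with the same well before compound.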

Structure (SMILES) | hERG current change (%, negative = inhibition) at 10uM [%]
COCc1c(C(=O)N2CCN(c3ccc(C(F)(F)F)cn3)CC2)oc2ccccc12 | -23.7
CC(=O)N1CCCN(C(=O)c2cc(COc3c(F)cccc3F)on2)CC1 | 6.58
CC1(c2nnc(Cc3ccccc3)o2)CC(c2ccc(C#N)cc2)=NO1 (stereo not shown) | -62.3
Cc1c(CN2CCC(CO)(CCOc3ccccc3)CC2)[nH]c2ccc(Cl)cc12 | -71
Cc1nc2ccccc2n1CCOc1ccc([N+](=O)[O-])cc1 | -73.8
COc1cccc(CNC(=O)c2ccc(CS(=O)(=O)Cc3ccc(C)cc3)o2)c1 | -12.8
O=C(CSc1nc2ccccc2o1)NC1CCCC1 | 16.5
COc1ccc(CN2CCN(C)CC2)cc1OCc1ccccc1 | -19
O=C(Nc1ccc(OC(F)F)cc1)c1cc(S(=O)(=O)N2CCCCC2)ccc1N1CCOCC1 | -65.8
Cn1c2ccccc2c(=O)c2ccc(F)cc21 | 0.557
CCOC(=O)N1CCC(Nc2ccc3nnc(-c4ccccc4)n3n2)CC1 | -82
COc1ccc(N2CCN(C(=O)c3ccc(CS(=O)Cc4ccc(Cl)cc4)o3)CC2)cc1 (stereo not shown) | -50.1
COc1cccc(C(=O)/C=C/Nc2ccc(S(=O)(=O)Nc3nc(C)cc(C)n3)cc2)c1 | -1.4
Cn1c(-c2ccc(N)cc2)nc2ccccc21 | -3.42
Cc1ccc(C(=O)C2CN3CCC2CC3)cc1.Cl (stereo not shown) | -37.4
COc1ccc2cnn(-c3ccc(OC(F)(F)F)cc3)c(=O)c2c1OC | -6
O=C(CN1CCN(CC(=O)Nc2ccc3c(c2)OCO3)CC1)Nc1ccc(F)cc1 | -73.4
COc1ccc(OC)c2sc(N3CCN(C(=O)c4ccc([N+](=O)[O-])s4)CC3)nc12 | -41.9
COc1ccc(/C=C(/NC(=O)/C=C/c2ccccc2)C(=O)O)cc1 | 24.9
CCOc1ccccc1NC(=O)COC(=O)CC(C)(C)CC1=NS(=O)(=O)c2ccccc2N1 | -60.5
COc1cccc(C(=O)C2CN(c3ccccc3)CC2c2ccc(Cl)cc2)c1 (stereo not shown) | 5.04
CC(C)c1ccc(NC(=O)C2C3C=CC4(O3)C2C(=O)N(CCN2CCOCC2)C4C(=O)NC2CCCCC2)cc1 (stereo not shown) | 15.3

Structure (SMILES) | hERG current change (%, negative = inhibition) at 10uM [%]
C=CCc1ccc(OCCCCNC2CCCC2)c(OC)c1.O=C(O)C(=O)O | -39.9
O=C(Cn1c(=O)n(CC2CCCO2)c(=O)c2ccccc21)c1ccc(Cl)c(Cl)c1 (stereo not shown) | -16.4
COc1ccc(CNC(=O)C2COc3ccccc3O2)c(OC)c1 (stereo not shown) | -26.4
O=C(NNC(=O)c1cc(-c2ccc(Cl)cc2Cl)nc2ccccc12)Nc1ccccc1 | 1.72
O=C(Nc1ccccc1N1CCCC1)c1ccc(F)c(S(=O)(=O)N2CCOCC2)c1 | -22.5
COc1ccc(-c2oc3ncn(CCN4CCOCC4)c(=N)c3c2-c2ccc(OC)cc2)cc1 | -70.3
O=C(c1ccc(F)cc1)C1CCN(Cc2cn[nH]c2-c2ccccc2)CC1 | -78.8
Cc1cccc(NC(=O)c2cc(C)nc3ccccc23)c1 | 14.7
O=C(c1ccco1)N1CCN(c2ncnc3scc(-c4cccs4)c23)CC1 | -63.9
O=C(c1ccc(F)cc1)C(Cc1ccccc1)N1CCCCC1 (stereo not shown) | 1.82
O=C(C1=C[C@@H](c2coc3ccccc3c2=O)C[C@@H](OCc2ccc(CO)cc2)O1)N1CCN(Cc2ccccc2)CC1 | -48
CCc1ccc(CNC(=O)C2CCN(c3nnc(C)c4c(C)n(-c5ccc(C)cc5)nc34)CC2)cc1 | -1.17
NC(=O)COC(=O)c1c2c(nc3ccccc13)CCC2 | 9.85
O=C(c1cc2nc(-c3ccccc3)cc(-c3ccccc3)n2n1)N1CCC2(CC1)OCCO2 | -49.4
CCS(=O)(=O)Nc1ccc(C2=NN(C(=O)c3ccco3)C(c3cccs3)C2)cc1 (stereo not shown) | -1.38
O=C(CSc1nncc2ccccc12)Nc1ccc(C(=O)O)cc1 | 10.6
C/C(=N/O)c1cc(C(C)(C)C)c(O)c(C(C)(C)C)c1 | 14.6
Cc1cc(N2CCN(C(c3ccccc3)c3ccccc3)CC2)n2ncnc2n1 | -5.7
CC(C)OC(=O)CCc1nc2ccccc2[nH]c1=O | 10.1
CCOC(=O)c1c(NC(=O)COC(=O)CCOc2ccccc2C)sc(C(=O)NC)c1C | 20.1
COc1ccc(CNC(=O)c2n[nH]c3ccccc23)cc1OC | 11.6
Cn1ccnc1SCCNC(=O)C1CCC(=O)N(Cc2ccc(Cl)cc2)C1 (stereo not shown) | -3.3

Structure (SMILES) | hERG current change (%, negative = inhibition) at 10uM [%]
Cc1ccc(S(=O)(=O)NC2CCCC2)cc1C(N)=O | 20.1
CCOC(=O)N1CCN(c2ccc(S(=O)(=O)N(Cc3ccccc3)Cc3ccccc3)cn2)CC1 | -4.41
Cc1cc(C)n(CC(O)COCc2ccco2)n1 (stereo not shown) | -3.37
COc1ccc(N2CCN(C(=O)CSc3nc4ccccc4c(=O)[nH]3)CC2)cc1 | -10.7
O=C(O)c1cc(=O)c2ccccc2[nH]1 | 8.86
CC(C)(C)C(=O)NC1(C(F)(F)F)N=C2SCCN2C1=O (stereo not shown) | -4.77
COc1ccc(OC)c(NC(=O)c2nc(-c3ccccc3)oc2C)c1 | -6.31
CCCCCC(=O)Nc1ccc(N2CCN(C(=O)c3ccccc3)CC2)cc1 | -62.8
COc1cccc(CN2CCN(Cc3nc(C(C)C)cs3)CC2CCO)c1 (stereo not shown) | -73.7
COCCCNC(=O)c1cn(Cc2c(F)cccc2Cl)nn1 | -3.65
O=C(NCC1CCCO1)c1ccccc1-c1nc(-c2ccc(F)cc2)no1 (stereo not shown) | -31.1
O=Cc1sc(Nc2ccccc2)nc1Cl | -13.1
CCOc1ccc(N2C(=O)/C(=C/c3ccco3)N(C)C2=S)cc1 | -4.46
CC(C)CCn1c(=O)c2ccccc2n2c(CCl)nnc12 | -32.8
CCN1CCN(S(=O)(=O)c2ccc(Cl)c(C(=O)N(C)C(c3ccccc3)c3ccccc3)c2)CC1 | -50.5
O=C(CCc1nnc2ccc(NCc3ccco3)nn12)N1CCN(c2ccccc2)CC1 | -56.3
CCOC(=O)c1c(C)[nH]c(C)c1S(=O)(=O)NC(CC)CN1CCOCC1 (stereo not shown) | 7.32
O=S(=O)(c1ccccc1)N1CCN(CCc2ccccc2)CC1 | 14.2
COc1cccc(C(=O)CN2CCN(S(=O)(=O)c3cccc([N+](=O)[O-])c3)CC2)c1 | -9.29
O=C(Cn1nnc(-c2ccccc2NC(=O)c2ccccc2F)n1)NCc1ccco1 | 10.1
COc1ccc(COC(=O)Nc2cn(C)nc2C(F)(F)F)cc1 | -7.76
Cc1ccc2oc(/N=C(\N)NC(=O)C(C)(C)C)nc2c1 | 4.85

Structure (SMILES) | hERG current change (%, negative = inhibition) at 10uM [%]
CCCCn1c(O)c(C(CC)=NCc2cc(OC)cc(OC)c2)c(=O)[nH]c1=O | -13.8
COc1ccc(OCC(O)CNC2CCCC2)cc1.Cl (stereo not shown) | 12.8
CCOc1ccc(C(=O)OCC(=O)NCCNC(=O)COC(=O)c2ccc(OCC)cc2)cc1 | 13.8
CCOc1ccccc1CN1CCN(Cc2cc3ccccc3[nH]2)CC1CCO (stereo not shown) | -59.3
CC(=O)Nc1cccc(NC(=O)CSc2nc(=O)n(CCN3CCOCC3)c3c2CCC3)c1 | -2.96
O=C(Nc1ccccc1C(=O)Nc1ccccn1)c1ccc([N+](=O)[O-])cc1 | -18
Fc1ccc(NCc2nnc(SCc3nnc(-c4ccccc4)o3)n2Cc2ccccc2)cc1 | -46
CCN1C(=O)/C(=C2/Sc3ccc(OC)cc3N2C)SC1=Nc1cccc(O)c1 | 15.6
Br.COc1ccccc1N1Cc2ccccc2C1 | -13.2
Cn1c2ccccc2c2cnn(CC(=O)N3CCC4(CC3)OCCO4)c(=O)c21 | -22.2
O=C(CNC(=S)N(Cc1ccccc1Cl)C1CCCC1)NCCCN1CCOCC1 | 7.4
CC(=O)C1=C(C)Nc2ncnn2C1c1ccc(Cl)cc1Cl (stereo not shown) | 2.23
CCn1c(O)c(N=NC(=O)c2cccnc2)c2cc(Br)ccc21 | -2.17
Br.CC(C)O.Cc1ccc(-c2csc(Nc3ccccc3)[n+]2CCc2ccccc2)cc1 | 20.5
CCOC(=O)N1CCN(C(=O)COc2ccc(S(=O)(=O)NC3CCCCC3)cc2C)CC1 | -16.9
COc1ccc(N2CC(C(=O)OCC(=O)c3ccccc3)CC2=O)cc1 (stereo not shown) | -9.34
CCCN1CCC(=O)N([C@H](CSc2ccccc2)c2ccccc2)CC1 | -77.2
O=S(=O)(c1ccccc1)c1nc(-c2ccccc2)oc1N1CCCC1 | 8.44
CC(=O)N1CCN(C(=O)COc2ccc3oc4c(c3c2)CCCC4)CC1 | -25.4
Cc1cc(O)c(C(C[N+](=O)[O-])c2ccc(Cl)cc2Cl)c(=O)o1 (stereo not shown) | 6.51
CCCCP(=O)(CCCC)Cc1ccccc1O | 13.9
O=C(C[n+]1cc(-c2ccccc2)n2c1CCC2)Nc1nc(-c2ccc(F)cc2)cs1.[Cl-] | -20.3
